Experimental data reported in publication PMC12820563, “FoxP3 forms a head-to-head dimer in vivo and stabilizes its multimerization on adjacent microsatellites”.
The full ranking holds about 16,000 sequences; the median of “rpm ratio (pull-down/input)” is about 0.5, and the highest 2% start at about 5.5. The sample as a whole holds a higher share of the highest values than the screen did.

Target: T1, MBP-FoxP3dN (Mus musculus, UniProt Q99JB6 188-423)
T1 sequence: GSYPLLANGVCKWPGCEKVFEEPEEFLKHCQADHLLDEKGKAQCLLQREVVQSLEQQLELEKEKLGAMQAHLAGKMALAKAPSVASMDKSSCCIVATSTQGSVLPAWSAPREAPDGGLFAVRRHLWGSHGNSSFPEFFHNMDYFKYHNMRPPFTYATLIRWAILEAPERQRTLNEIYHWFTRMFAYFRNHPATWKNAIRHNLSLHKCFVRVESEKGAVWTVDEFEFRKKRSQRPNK
Assay: PD-seq (MBP pull-down with sequencing); 20 mM Tris-HCl pH 7.5, 100 mM NaCl, 1.5 mM MgCl2, 0.4 uM protein, 0.1 uM dsDNA library, 30 min, room temperature, amylose pull-down; high values mean tight binding
Details: protein: recombinant; tags: His6-MBP; chain copies: 2; dsDNA, one strand shown
Procedure, shortened: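 Protein and DNA were mixed at 0.4 µM and 0.1 µM and held for 30 min at room temperature in Tris pH 7.5 buffer with NaCl and MgCl2; the protein was a His6-MBP-tagged, N-terminally truncated mouse FoxP3 or FoxP1 fragment from E. coli, and the DNA a Klenow-filled double-stranded degenerate library. Amylose resin captured the complexes, which were washed three times. Binding is read as reads-per-million enrichment of pull-down versus input after Illumina sequencing, with replicates pooled.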

First: GATGATTGTTCTCCCAGCTGATGAATTGCGCAACTCGAGTAAACAAATTTTCCTAATCTTTCTGTTCAAGCGCCATCTAC
Second: GATGATTGTTCTCCCAGCTGATGAATTTCGCAACTCGAGTAAACAAATTTTCCTAATCTTTCTGTTCAAGCGCCATCTAC
The binding signal of the first is higher: 6.43 RPM ratio (pull-down/input) for the first, 5.53 RPM ratio (pull-down/input) for the second.

Compared with “GATGATTGTTCTCCCAGCTGATGAATTCGCCAACTCGAGTAAACAAATTTTCCTAATCTTTCTGTTCAAGCGCCATCTAC”, “GATGATTGTTCTCCCAGCTGATGAATTTTTCAACTCGAGTAAACAAATTTTCCTAATCTTTCTGTTCAAGCGCCATCTAC” is lower in binding signal: 0.292 RPM ratio (pull-down/input) for the first, 0.287 RPM ratio (pull-down/input) for the second.

First: GATGATTGTTCTCCCAGCTGATGAATTGCCCAACTCGAGTAAACAAATTTTCCTAATCTTTCTGTTCAAGCGCCATCTAC
Second: GATGATTGTTCTCCCAGCTGATGAATTCGCAAACTCGAGTAAACAAATTTTCCTAATCTTTCTGTTCAAGCGCCATCTAC
The binding signal of the first is lower: 0.42 RPM ratio (pull-down/input) for the first, 0.431 RPM ratio (pull-down/input) for the second.

Going from “GATGATTGTTCTCCCAGCTGATGAATTTCCCGTGTCGAGTAAACAAATTTTCCTAATCTTTCTGTTCAAGCGCCATCTAC” to “GATGATTGTTCTCCCAGCTGATGAATTAGCTTCTTCGAGTAAACAAATTTTCCTAATCTTTCTGTTCAAGCGCCATCTAC”, the binding signal rises from 0.287 RPM ratio (pull-down/input) to 0.901 RPM ratio (pull-down/input).

Compared with “GATGATTGTTCTCCCAGCTGATGAATTAGTTGTGTCGAGTAAACAAATTTTCCTAATCTTTCTGTTCAAGCGCCATCTAC”, “GATGATTGTTCTCCCAGCTGATGAATTAGTTCTGTCGAGTAAACAAATTTTCCTAATCTTTCTGTTCAAGCGCCATCTAC” is lower in binding signal: 6.21 RPM ratio (pull-down/input) for the first, 0.398 RPM ratio (pull-down/input) for the second.

First: GATGATTGTTCTCCCAGCTGATGAATTAGCTGTCTCGAGTAAACAAATTTTCCTAATCTTTCTGTTCAAGCGCCATCTAC
Second: GATGATTGTTCTCCCAGCTGATGAATTAGTTGTCTCGAGTAAACAAATTTTCCTAATCTTTCTGTTCAAGCGCCATCTAC
The binding signal of the first is lower: 2.44 RPM ratio (pull-down/input) for the first, 5.87 RPM ratio (pull-down/input) for the second.

Compared with “GATGATTGTTCTCCCAGCTGATGAATTAGTGTTGTCGAGTAAACAAATTTTCCTAATCTTTCTGTTCAAGCGCCATCTAC”, “GATGATTGTTCTCCCAGCTGATGAATTAGTTCTCTCGAGTAAACAAATTTTCCTAATCTTTCTGTTCAAGCGCCATCTAC” is lower in binding signal: 3.93 RPM ratio (pull-down/input) for the first, 0.491 RPM ratio (pull-down/input) for the second.

Going from “GATGATTGTTCTCCCAGCTGATGAATTTCAGGGCTCGAGTAAACAAATTTTCCTAATCTTTCTGTTCAAGCGCCATCTAC” to “GATGATTGTTCTCCCAGCTGATGAATTGCAGACCTCGAGTAAACAAATTTTCCTAATCTTTCTGTTCAAGCGCCATCTAC”, the binding signal rises from 0.225 RPM ratio (pull-down/input) to 0.496 RPM ratio (pull-down/input).

Compared with “GATGATTGTTCTCCCAGCTGATGAATTTTGGCTCTCGAGTAAACAAATTTTCCTAATCTTTCTGTTCAAGCGCCATCTAC”, “GATGATTGTTCTCCCAGCTGATGAATTCCGATCATCGAGTAAACAAATTTTCCTAATCTTTCTGTTCAAGCGCCATCTAC” is lower in binding signal: 0.475 RPM ratio (pull-down/input) for the first, 0.404 RPM ratio (pull-down/input) for the second.

First: GATGATTGTTCTCCCAGCTGATGAATTCTCAGCATCGAGTAAACAAATTTTCCTAATCTTTCTGTTCAAGCGCCATCTAC
Second: GATGATTGTTCTCCCAGCTGATGAATTTCAGCATTCGAGTAAACAAATTTTCCTAATCTTTCTGTTCAAGCGCCATCTAC
The binding signal of the first is lower: 0.635 RPM ratio (pull-down/input) for the first, 4.99 RPM ratio (pull-down/input) for the second.

Compared with “GATGATTGTTCTCCCAGCTGATGAATTCCAGCATTCGAGTAAACAAATTTTCCTAATCTTTCTGTTCAAGCGCCATCTAC”, “GATGATTGTTCTCCCAGCTGATGAATTCAGCATCTCGAGTAAACAAATTTTCCTAATCTTTCTGTTCAAGCGCCATCTAC” is higher in binding signal: 4.11 RPM ratio (pull-down/input) for the first, 6.49 RPM ratio (pull-down/input) for the second.

First: GATGATTGTTCTCCCAGCTGATGAATTCAGCATTTCGAGTAAACAAATTTTCCTAATCTTTCTGTTCAAGCGCCATCTAC
Second: GATGATTGTTCTCCCAGCTGATGAATTCAGCAGCTCGAGTAAACAAATTTTCCTAATCTTTCTGTTCAAGCGCCATCTAC
The binding signal of the first is higher: 5.86 RPM ratio (pull-down/input) for the first, 0.994 RPM ratio (pull-down/input) for the second.

Going from “GATGATTGTTCTCCCAGCTGATGAATTCCGCACTTCGAGTAAACAAATTTTCCTAATCTTTCTGTTCAAGCGCCATCTAC” to “GATGATTGTTCTCCCAGCTGATGAATTTGGGTCATCGAGTAAACAAATTTTCCTAATCTTTCTGTTCAAGCGCCATCTAC”, the binding signal falls from 1.22 RPM ratio (pull-down/input) to 0.724 RPM ratio (pull-down/input).

Compared with “GATGATTGTTCTCCCAGCTGATGAATTCTTTACTTCGAGTAAACAAATTTTCCTAATCTTTCTGTTCAAGCGCCATCTAC”, “GATGATTGTTCTCCCAGCTGATGAATTGGGGATTTCGAGTAAACAAATTTTCCTAATCTTTCTGTTCAAGCGCCATCTAC” is higher in binding signal: 0.373 RPM ratio (pull-down/input) for the first, 0.404 RPM ratio (pull-down/input) for the second.

First: GATGATTGTTCTCCCAGCTGATGAATTTCGTGAATCGAGTAAACAAATTTTCCTAATCTTTCTGTTCAAGCGCCATCTAC
Second: GATGATTGTTCTCCCAGCTGATGAATTCAGCTCATCGAGTAAACAAATTTTCCTAATCTTTCTGTTCAAGCGCCATCTAC
The binding signal of the first is lower: 0.281 RPM ratio (pull-down/input) for the first, 0.381 RPM ratio (pull-down/input) for the second.

Compared with “GATGATTGTTCTCCCAGCTGATGAATTTTGAGCCTCGAGTAAACAAATTTTCCTAATCTTTCTGTTCAAGCGCCATCTAC”, “GATGATTGTTCTCCCAGCTGATGAATTCTGCGCCTCGAGTAAACAAATTTTCCTAATCTTTCTGTTCAAGCGCCATCTAC” is higher in binding signal: 0.568 RPM ratio (pull-down/input) for the first, 2.3 RPM ratio (pull-down/input) for the second.
